Test results published in PubChem BioAssay (NCATS).
Results filed as inconclusive are left out. Activity calls are given as the source filed them. The call rests on the fitted dose curve; in most records, active means well fitted cell-killing curve with a large enough effect; inconclusive means small, poorly fitted or top-dose-only effect, or effect the other way; inactive means no such curve, though single readings can be large or run the other way.

test: Quantitative High-Throughput drug screen in 47 multiple myeloma cell lines against the NCATS MIPE library collection: MM1R_ATCC cell viability assay (AID 1918981); conditions: MM1R multiple myeloma cells, CellTiter-Glo viability, 48 h; series mostly up to 45.8 µM; further: nearly all actives have a fitted effect of over 35% in size
Source text: PI: Beverly A. Mock Ph.D.
Laboratory of Cancer Biology and Genetics,
Center for Cancer Research, National Cancer Institute,
National Institute of Health, Bethesda, Maryland
Drug resistance and disease progression are common in multiple myeloma (MM) patients, underscoring the need for new therapeutic combinations. […] We hypothesized that effective combinations would reduce MYC expression and enhance p16 activity. […] These preclinical data identify potentially useful drug combinations for evaluation in drug-resistant MM and reveal potential mechanisms of combined drug sensitivity.
Described herein is the primary MIPE qHTS used to cherrypick compounds. Validated compounds were then further tested for potential synergistic activiy.
[1] Peat TJ, Gaikwad SM, Dubois W, Gyabaah-Kessie N, Zhang S, Gorjifard S, Phyo Z, Andres M, Hughitt VK, Simpson RM, Miller MA, Girvin AT, Taylor A, Williams D, D'Antonio N, Zhang Y, Rajagopalan A, Flietner E, Wilson K, Zhang X, Shinn P, Klumpp-Thomas C, McKnight C, Itkin Z, Chen L, Kazandijian D, Zhang J, Michalowski AM, Simmons JK, Keats J, Thomas CJ, Mock BA. Drug combinations identified by high-throughput screening promote cell cycle transition and upregulate Smad pathways in myeloma. Cancer Lett. 2023 Aug 1;568:216284. doi: 10.1016/j.canlet.2023.216284. Epub 2023 Jun 24. PMID: 37356470; PMCID: PMC10408729.
SEQUENCE No. (e.g., 1, 2, 3, etc.); […] (e.g., Cells, Incubation, Reagent, etc.); VALUE and DESCRIPTION.
1; Cells; 5 uL; white, solid bottom 1536-well Greiner assay plate.
2; Compounds; 23 nL; Kalypsis pin tool (Wako USA) equipped with a 1536-well pin head to transfer to the assay plates.
3; Incubation; 48 hours; 37C incubation.
4; Reagent;5uL; CellTiter Glo (Promega).
5; Detector; 425V; Luminescence; Viewlux PerkinElmer.
NOTES (numbers refer to Sequence numbers above)
1. The cell-based screening methods employed in this study were like those previously published. Briefly, the corresponding myeloma cell lines were screened in 1,536-well plates with 500 cells, 5-uL per well for inhibition of cell viability (assessed by measuring ATP levels with CellTiterGlo).
2. NCATS MIPE 4.0 library of approved and investigational drugs were added using the Kalypsis pin tool. Wells treated with DMSO only for 100% viability and media only for 0% viability were used as controls.
3. The assay plates were covered and incubated for 48 hours in a 37C, 5% CO2 incubator with controlled humidity.
4. After 48 hours, CellTilter-GloTM luminescent substrate mix (Promega) reagent was added to the assay plate and plates we incubated for 5 min at room temperature.
5. Signal was measured as median relative luminescence units on a ViewLux (PerkinElmer) multiplate reader.
[1] Heske CM, Davis MI, Baumgart JT, Wilson K, Gormally MV, Chen L, Zhang X, Ceribelli M, Duveau DY, Guha R, Ferrer M, Arnaldez FI, Ji J, Tran HL, Zhang Y, Mendoza A, Helman LJ, Thomas CJ. Matrix Screen Identifies Synergistic Combination of PARP Inhibitors and Nicotinamide Phosphoribosyltransferase (NAMPT) Inhibitors in Ewing Sarcoma. Clin Cancer Res. 2017 Dec 1;23(23):7301-7311. doi: 10.1158/1078-0432.CCR-17-1121. Epub 2017 Sep 12. PMID: 28899971; PMCID: PMC6636827.
Potency means the concentration at half of the fitted maximal effect.

SMILES	Potency
COc1cc([C@@H]2c3cc4c(cc3[C@H](O)[C@H]3COC(=O)[C@@H]23)OCO4)cc(OC)c1OC	0.526 µM (active)
COc1ccc(CCC(=O)c2c(O)cc(O[C@@H]3O[C@H](CO)[C@@H](O)[C@H](O)[C@@H]3O[C@@H]3O[C@@H](C)[C@H](O)[C@@H](O)[C@@H]3O)cc2O)cc1O	inactive
C=CCNC1=C2C[C@@H](C)C[C@H](OC)[C@@H](O)[C@@H](C)C=C(C)[C@H](OC(N)=O)[C@@H](OC)C=CC=C(C)C(=O)NC(=CC1=O)C2=O	1.32 µM (active)
c1cncc(CN2CCC(n3ncc4c(N5CCOCC5)nc(-c5ccc6[nH]ccc6c5)nc43)CC2)c1	5.9 µM (active)
C[C@H](O)[C@@H]1C(=O)N2C(C(=O)O)=C(S[C@@H]3CN[C@H](CNS(N)(=O)=O)C3)[C@@H](C)[C@@H]12	inactive
CC(=O)[C@]1(O)Cc2c(O)c3c(c(O)c2[C@@H](O[C@H]2C[C@H](N)[C@@H](O)[C@H](C)O2)C1)C(=O)c1ccccc1C3=O	0.0526 µM (active)
COc1ccc(Nc2cc(-c3cnc(N)nc3)nc(N3CCOCC3)n2)cn1	1.66 µM (active)
COC1=C(OC)C(=O)C(CC=C(C)CCC=C(C)CCC=C(C)CCC=C(C)CCC=C(C)CCC=C(C)CCC=C(C)CCC=C(C)CCC=C(C)CCC=C(C)C)=C(C)C1=O	inactive
CNC(=O)Nc1ccc(-c2nc(N3CC4CCC(C3)O4)c3cnn(C4CCC5(CC4)OCCO5)c3n2)cc1	0.0418 µM (active)
COc1cccc2c1C(=O)c1c(O)c3c(c(O)c1C2=O)C[C@@](O)(C(=O)CO)C[C@H]3O[C@H]1C[C@H](N)[C@H](O)[C@H](C)O1	0.0209 µM (active)
CC(C)(O)CC[C@@H](O)[C@](C)(O)[C@H]1CC[C@@]2(O)C3=CC(=O)[C@@H]4C[C@@H](O)[C@@H](O)C[C@]4(C)[C@@H]3CC[C@]12C	inactive
CC[C@H](CC[C@@H](C)[C@H]1CC[C@H]2[C@@H]3CC=C4C[C@@H](O)CC[C@]4(C)[C@@H]3CC[C@]12C)C(C)C	inactive
Cn1cc(-c2ccc3ncc(Cc4ccc5ncccc5c4)n3n2)cn1	inactive
CS[C@H]1SC[C@@H]2C(=O)N(C)[C@H](C(C)C)C(=O)OC[C@H](NC(=O)c3cnc4ccccc4n3)C(=O)N[C@H](C)C(=O)N(C)[C@@H]1C(=O)N(C)[C@H](C(C)C)C(=O)OC[C@H](NC(=O)c1cnc3ccccc3n1)C(=O)N[C@H](C)C(=O)N2C	0.0019 µM (active)
COc1cc(OC)c(NC(=O)Nc2cc(C)on2)cc1Cl	inactive
CCC[C@H]1C[C@H](C(=O)N[C@@H]([C@@H]2O[C@@H](SC)[C@@H](O)[C@@H](O)[C@@H]2O)[C@H](C)Cl)N(C)C1	inactive
Cc1nc(NC(=O)N2CCC[C@@H]2C(N)=O)sc1-c1ccnc(C(C)(C)C(F)(F)F)c1	1.66 µM (active)
Nc1ccc(C(=O)Nc2cccc(-c3nc(N4CCOCC4)c4oc5ncccc5c4n3)c2)cn1	13.2 µM (active)
C[N+](C)([O-])CCNc1ccc(NCC[N+](C)(C)[O-])c2c1C(=O)c1c(O)ccc(O)c1C2=O	18.7 µM (active)
c1cc(N[C@@H]2CCNC2)nc(-c2cnc3ccc(-c4cn[nH]c4)cn23)c1	20.9 µM (active)

SMILES	Potency
C[C@H]1COc2c(N3CCN(C)CC3)c(F)cc3c(=O)c(C(=O)O)cn1c23	inactive
CN1[C@H]2CC(OC(=O)[C@@H](CO)c3ccccc3)C[C@H]1[C@H]1O[C@H]12 (stereo not given in full)	inactive
CC(=O)O[C@@]12CO[C@H]1C[C@H](O)[C@@]1(C)C(=O)[C@H](O)C3=C(C)[C@@H](OC(=O)C(O)[C@@H](NC(=O)OC(C)(C)C)c4ccccc4)C[C@@](O)([C@@H](OC(=O)c4ccccc4)[C@@H]21)C3(C)C (stereo not given in full)	inactive
C=C(C)[C@@H]1CC[C@]2(C(=O)O)CC[C@]3(C)[C@H](CC[C@@H]4[C@@]5(C)CC[C@H](O)C(C)(C)[C@@H]5CC[C@]43C)[C@@H]12	inactive
CC(C)c1cnn2c(NCc3ccccc3)cc(NCCCCCCN)nc12	20.9 µM (active)
CCS(=O)(=O)Nc1ccc2[nH]c(O)c(C(=Nc3ccc(CN4CCCCC4)cc3)c3ccccc3)c2c1	0.526 µM (active)
CC(C)NC[C@@H](C(=O)N1CCN(c2ncnc3c2[C@H](C)C[C@H]3O)CC1)c1ccc(Cl)cc1	0.105 µM (active)
C=CC(=O)Nc1ccc2ncnc(Nc3ccc(OCc4cccc(F)c4)c(Cl)c3)c2c1	8.33 µM (active)
Cc1cc(Nc2ncc3c(n2)N(C)C(=O)N(c2cc(NC(=O)c4cccc(C(F)(F)F)c4)ccc2C)C3)n(C)n1	1.32 µM (active)
COc1cc(C)c(C=CC(C)=CC=CC(C)=CC(=O)O)c(C)c1C	inactive
O=C(C=Cc1ccc(CN(CCO)CCc2c[nH]c3ccccc23)cc1)NO	0.059 µM (active)
N[C@H]1CN(c2c(F)cc3c(=O)c(C(=O)O)cn(C4C[C@@H]4F)c3c2Cl)CC12CC2 (stereo not given in full)	inactive
O=C(c1ccc(F)cc1)N1CCC[C@H](c2nc(-c3ccc(F)cc3)no2)C1	inactive
OC[C@@H](O)[C@@H](O)[C@H](O)[C@@H](O)CO	inactive
CCCc1nc(C(C)(C)O)c(C(=O)O)n1Cc1ccc(-c2ccccc2-c2nn[nH]n2)cc1	inactive
N#Cc1ccc(COC[C@H]2O[C@@H](n3c(NCc4ccc(Cl)c(Cl)c4)nc4c(N)ncnc43)[C@@H](O)[C@@H]2O)cc1	3.72 µM (active)
C=CC(=O)Nc1cc(NC(=O)c2ccc(C)c(NC(=O)c3ccno3)c2)cc(C(F)(F)F)c1	20.9 µM (active)
CCN(C(=O)c1c(O)c2c(Cl)cccc2n(C)c1=O)c1ccccc1	inactive
COc1ccc(S(=O)(=O)Nc2cccnc2Nc2ccc(O)cc2)cc1	0.105 µM (active)
COC(=O)[C@H](CCCN=C(N)N)NS(=O)(=O)c1ccc(C)cc1	inactive
